Source: PubChem BioAssay AID620 (Sanford-Burnham Center for Chemical Genomics, 2007)
About 360 (0.41%) of roughly 87,000 compounds were called active. The full list was thinned out, with actives kept by preference. A number with no mark means an inactive call. Cut-off read from the data, not from the text of the source: active = cytotoxicity above about 50%; inactive = the rest.

Assay: cytotoxicity in HT1080 fibrosarcoma cells, cell-based, fluorescence readout (AID 620);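 note: cells exposed to compound overnight then 4 h with Alamar Blue; 0% = vehicle DMSO and 100% = killing control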
Settings: HT1080 viability, at 10 µM, hits give high values

SMILES | cytotoxicity
CCOC(=O)CNC(=O)C(Cc1ccccc1)NS(=O)(=O)c1ccc2c(c1)CCC(=O)N2 (stereo not drawn) | 0.8%
Cc1cccn2c(=O)c3cc(C(=O)NC4CCCC4)c(=N)n(C4CCCC4)c3nc12 | 75% (active)
CCc1ccccc1NC(=O)CN(C)Cc1nc(N)nc(Nc2ccccc2C)n1 | -1%
COc1cccc(Oc2nnnn2-c2ccccc2)c1 | -0.2%
CCOc1ccccc1NC(=O)N1CCC(c2nc3ccc(C)cc3[nH]2)CC1 | -20.4%
O=C(CSc1ncn[nH]1)Nc1ccccc1Sc1ccc(Cl)cc1 | 41.7%
CC1CCN(S(=O)(=O)c2ccc3c(c2)C(=NO)c2cc(S(=O)(=O)N4CCC(C)CC4)ccc2-3)CC1 | 4.2%
CCOC(=O)c1[nH]c(C)c(C(=O)Nc2ccc(C)c(C)c2)c1C | -11.9%
COc1cccc(C2C(C(N)=O)=C(C)Nc3nc(CCCO)nn32)c1OC (stereo not drawn) | 1%
COC(=O)Nc1ccc(S(=O)(=O)N2CCCc3ccccc32)cc1 | 53% (active)
COc1cc2c(C(=O)N3CCN(c4cccc(Cl)c4)CC3)cn(C)c(=O)c2cc1OC | 20.5%
CSc1ccc2c(c1)N(CCC1CCCCN1C)c1ccccc1S2 (stereo not drawn) | 82.9% (active)
CCOC(=O)c1cccc(NC(=O)c2cccnc2)c1 | 0.2%
CCOC(=O)N1CCN(S(=O)(=O)c2ccc(OCC)c(C)c2)CC1 | 4.4%
CCN1CCN(c2ncc3c(n2)CC(c2ccc(OC)c(OC)c2)CC3=O)CC1 (stereo not drawn) | -13%
CN(C)c1ccc(C(=O)c2ccc(N(C)C)c3ccccc23)cc1 | 69.6% (active)
Cc1cc(C(=O)CNCc2ccco2)c(C)n1-c1ccc(F)cc1 | 2.4%
COC(=O)CN(Cc1ccco1)S(=O)(=O)c1ccccc1 | 1.2%
COc1ccc(Nc2nc(C)cc(C)c2C(N)=O)cc1 | 3.9%
COc1ccc(OC)c(S(=O)(=O)N2c3ccccc3CC2C)c1 (stereo not drawn) | 10.1%
O=C(NCCCN1CCCC1=O)c1cccs1 | 1.9%
O=C(Nc1ccc(N2CCN(C(=O)c3ccco3)CC2)c(Cl)c1)c1c(F)c(F)c(F)c(F)c1F | -3%
OCCN1CCN(Cc2cc(Cl)c3cccnc3c2O)CC1 | -4.1%
Cn1c(=O)[nH]c(=O)c2c1nc1n2CCCS1 | 35.1%
C#CC(C)(CC)NC(=O)Cn1nnc(-c2ccc(S(C)(=O)=O)cc2)n1 (stereo not drawn) | -5.1%

SMILES | cytotoxicity
Cc1cc(=O)oc2cc(OCC3CC(c4ccccc4)=NO3)ccc12 (stereo not drawn) | 8.1%
CCC(=O)N1CCN(c2ccc(NC(=O)c3cc4ccccc4o3)cc2)CC1 | 1.3%
CC(C)CC(NC(=O)C1CCC(C)CC1)C(=O)NCc1ccccn1 (stereo not drawn) | 23.1%
Cc1cccc(NS(=O)(=O)c2cccc3cccnc23)n1 | 9%
COC(=O)C1=C(C)N(CCc2ccccc2)C(=O)C1(NS(=O)(=O)c1ccc(NC(C)=O)cc1)C(F)(F)F (stereo not drawn) | -19.4%
O=C(CSc1nnc(-c2cccs2)o1)c1cccs1 | 25.4%
O=C(C1c2ccccc2Oc2ccccc21)N1CCN(c2ccc(Cl)cc2)CC1 | -1.1%
N#CC(c1ccc(Cl)cc1)c1ccc2c(C(F)(F)F)cc(C(F)(F)F)nc2n1 (stereo not drawn) | 51.3% (active)
COC1(OC)N=C(N)C2(C#N)C(c3cccc(Oc4ccccc4)c3)C12C#N (stereo not drawn) | 0.4%
Cc1ccc2[nH]c(=O)c(-c3nc4cc(C)ccn4c3NCc3ccco3)cc2c1 | -1.5%
CCCCN(CCCC)S(=O)(=O)c1ccc(OC)c2ncccc12 | 32.7%
N#CC1C(C#N)N2CCCN2C1c1ccc(Cl)cc1 (stereo not drawn) | -17.9%
CCn1cc(C(=O)O)c(=O)c2cnc(N3CCN(C(=O)Nc4cccc5ccccc45)CC3)nc21 | -1.8%
Cn1c(=O)c(=O)n(C)c2cc(S(=O)(=O)N3CCc4ccccc43)ccc21 | -4%
CCOC(=O)CSc1nnc(Cn2c(=O)sc3ccccc32)n1C | 1.9%
CC1=CC(C)(C)N(S(=O)(=O)c2ccc(F)cc2)c2ccccc21 | 34.7%
Cc1ccc(NC(=O)c2oc3c(c2C)C(=O)CC(C)(C)C3)cc1 | -0.8%
CC(/C=N/NC(=O)c1n[nH]c2c1CCC2)=C\c1ccccc1 | 71.7% (active)
CCOCCCNC(=O)C1CCN(S(=O)(=O)N2CCCCC2)CC1 | 1.1%
N#CC(c1ccccc1)c1ccc2c(C(F)(F)F)cc(C(F)(F)F)nc2n1 (stereo not drawn) | -4.8%
COc1ccccc1NS(=O)(=O)c1cc(Cl)ccc1OC | 16.4%
O=S(=O)(Nc1ccc(-c2nc3cccnc3s2)cc1)c1cccs1 | -6.8%
Cc1cc(C)c2c(c1)cc(C)c1nnc(SCC(=O)Nc3cc(C)on3)n12 | 20.3%
CCOC(=O)N1CCN(C(=O)c2cc(-c3ccc(OCC)cc3)nc3ccccc23)CC1 | 54.9% (active)
Cc1cc(=O)[nH]c(-n2nc(C)cc2C)n1 | -0.8%

SMILES | cytotoxicity
CCCS(=O)(=O)c1nnnn1-c1cccc(OC)c1 | 66.7% (active)
CCOc1ccccc1OCCCC(=O)Nc1ccc(OC)nc1 | 2.4%
CCN1CCN(c2ncc3c(n2)CC(c2cc(OC)c(OC)c(OC)c2)CC3=O)CC1 (stereo not drawn) | 51.1% (active)
COC(=O)N1[C@H](C)C=C[C@]1(Cc1ccccc1)C(=O)OC | -24.7%
Cn1cc(Cl)c(C(=O)N/N=C/c2ccc(OS(=O)(=O)c3ccccc3)cc2)n1 | 6.3%
COc1ccccc1-c1nnc(Nc2nc3c(OC)cccc3s2)o1 | 51.8% (active)
O=C(O)CNc1nc(-c2ccccc2)nc2ccccc12 | -10.9%
COC(=O)c1cc2ccsc2n1Cc1nc(-c2ccc(OC)cc2)oc1C | -11.4%
O=C(NCc1csc(-c2ccccc2)n1)c1ccco1 | -1.4%
CN(C)CCCNC(=O)CC(c1ccccc1)c1ccccc1O (stereo not drawn) | 5.3%
O=S(=O)(c1cccc(-c2csc(-c3ccccc3)n2)c1)N1CCOCC1 | 2%
Cc1ccc(NC(=O)CSc2nc(-c3ccco3)cc(C(F)(F)F)n2)cc1C | -8.6%
Cc1ccc(C(=O)c2nocc2C(=O)c2cccs2)cc1 | -9.5%
CCC(Oc1ccccc1)C(=O)Nc1nnc(C)s1 (stereo not drawn) | -5.1%
COc1ccccc1-c1nnc2sc(-c3cc4ccccc4o3)nn12 | 53.5% (active)
c1ccc(CCn2c(C3CC3)nc3ccccc32)cc1 | -16.9%
CN1Cc2cc(C(=O)c3ccccc3O)cnc2NC1=O | -10.1%
Cc1ccc(C(=O)c2c(C)oc3c2C(=O)C(=O)c2ccccc2-3)cc1 | -5.2%
CCn1c(=O)n(CC)c2cc(S(=O)(=O)N3CCc4ccccc43)ccc21 | 71.3% (active)
CCN1C(=O)/C(=C\N2CCCCCC2)SC1=S | -5.6%
CCn1ncc(C2=NOC(C(=O)NCCc3ccccc3)C2)c1C (stereo not drawn) | 4.4%
COc1cc(C2=NOC(C(=O)NCc3cccs3)C2)cc(OC)c1OC (stereo not drawn) | 58.1% (active)
CCOC(=O)Cn1c(=O)oc2cc(S(=O)(=O)N3CCN(c4ccccn4)CC3)ccc21 | -4.7%
CN(C)c1ccc(-c2nn3c(-c4ccc(Cl)cc4)nnc3s2)cc1 | -10.2%
COC(=O)c1ccc(OC(=O)c2ccc(OC)c(OC)c2)c(OC)c1 | -8%

SMILES | cytotoxicity
Cn1c(SCc2ccon2)nc2ccccc2c1=O | 2.4%
CCOC(=O)CS(=O)(=O)c1nc(-c2ccc(F)cc2)cc(C(F)(F)F)n1 | 56.6% (active)
Cc1ccc2cc(CN(Cc3ccco3)C(=O)c3cccs3)c(=O)[nH]c2c1 | 59.8% (active)
COc1ccc(C2CC(=O)c3c(C)nc(N4CCN(Cc5ccccc5)CC4)nc3C2)cc1OC (stereo not drawn) | -20.1%
Cc1ccc(S(=O)(=O)O/N=C2\CCCc3ccccc32)cc1 | 9.9%
COc1ccc(CCNc2nnc(Sc3nnnn3-c3ccccc3)s2)cc1OC | 57.2% (active)
O=C(Nc1ccccn1)C(=O)N1CCCCC1 | 4.7%
CCN(CC)c1ccc(NC(=O)c2c(OC)cccc2OC)c(C)c1 | -1.4%
COc1ccccc1NC(=O)c1oc2ccccc2c1NC(=O)c1cc(OC)c(OC)c(OC)c1 | 50% (active)
CCOC(=O)CSc1nc(-c2cccs2)nc2c1c(=O)n(C)c(=O)n2C | 1.5%
COc1cc(C)c(C(C)C)cc1S(=O)(=O)n1cnc(C)c1 | 61.2% (active)
CCCOc1ccccc1C1CC(=O)Nc2cc3c(cc21)OCCO3 (stereo not drawn) | 58.6% (active)
COc1cc(NC(=O)c2nccnc2C(=O)O)cc(OC)c1 | -8%
C/C=C/COC(=O)c1[nH]c2c(c1C)C(=O)CC(c1ccc(N(C)C)cc1)C2 (stereo not drawn) | -0.3%
Cc1ccccc1NC(=O)c1cccc2nccnc12 | -4.6%
CCOC(=O)c1c(C)[nH]c(C)c1C(=O)CSc1nnc(-c2ccc(OC(F)F)cc2)o1 | 0.8%
CC(=O)N1CCn2c3c(c(=O)c4cc(C)ccc42)CCC31 (stereo not drawn) | -5.9%
O=C(O)C1CC=CCC1C(=O)Nc1ccc(S(=O)(=O)N2CCCc3ccccc32)cc1 (stereo not drawn) | -8.5%
CCOc1ccc(NC2=NC(C(=O)NCc3ccccc3)CC(=O)N2)cc1 (stereo not drawn) | 7.4%
O=C(Cn1nnc(-c2ccccc2NC(=O)c2cccs2)n1)Nc1ccccc1 | 0.3%
O=C1c2[nH]nc(-c3ccccc3O)c2C(c2cccc(Cl)c2)N1Cc1ccco1 (stereo not drawn) | 3.9%
C=CCOn1c(C)c(C(C)=O)c2c3nonc3ccc21 | 2.2%
Cc1nc2c(sc3nc4c(cc32)COC(C)(C)C4)c(=O)n1CC(=O)NCc1ccco1 | 55.6% (active)
